Screening data from PubChem BioAssay.
Lassa entry inh = inhibitors of Lassa virus binding or cell entry. Lassa virus pseudotype entry inhibition, cell reporter. Potency, µM (top dose mostly 37.9 µM), without a hit: at the highest dose activity change, negative = inhibition, hits mostly inhibitors. 300,000 compounds, 1.2% hits; calls by dose curve; tested in HEK293 cells; further: nearly all actives have a fitted effect of over 50% in size
Vaccinia Venus = vaccinia inhibition (Venus reporter); Vaccinia virus Venus reporter expression, fluorescence; Potency, µM (series often up to 36.5 µM), without a hit: at the top dose activity change, negative = inhibition, hits mostly inhibitors; 330,000 compounds, 0.46% hits; calls by dose curve; tested in A549 cells; further: nearly all actives have a fitted effect of over 30% in size
MARV entry inh = Marburg virus entry inhibition. 300,000 compounds, 1.8% hits. Potency, µM (doses to about 37.8 µM), without a hit: top-dose activity change, negative = inhibition, usual class: inhibitors. Marburg virus pseudotyped entry inhibition, cell reporter; calls by dose curve; tested in HEK293 cells
HCV inh = blocks hepatitis C virus. Huh7.5.1 HCVcc-Cre infection, luciferase reporter, 44 h. Potency, µM (titrated, usually from 41.8 µM), for inactives: at the top dose activity change, negative = inhibition, actives largely listed as inhibitors. 340,000 compounds, 3.4% hits. AID 651820; active means well fitted inhibition curve with a large enough effect; inconclusive means small, poorly fitted or top-dose-only effect, or another doubt; inactive means no such curve, though single readings can be large or run the other way
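1,000 cells/well; 4 h culture; + compound; + HCVcc-Cre (~0.5 moi); 44 h; luciferase substrate, RT 15 min; read 15 sec.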
VACV mCherry inh = inhibitors of vaccinia virus infection (mCherry reporter signal); Vaccinia virus mCherry reporter infection, fluorescence; Potency, µM (highest dose often 36.5 µM), inactives show top-dose activity change, negative = inhibition, most hits filed as inhibitors; 310,000 compounds, 0.63% hits; AID 720579; calls by dose curve; tested in A549 cells; further: nearly all actives have a fitted effect of over 35% in size
* = called active by the depositor; i = inactive; ? = inconclusive; / = no result given; [ ] = dose if it differs, or a comment. Shown are actives, neighbours in structure and some others; about 4.6% of the full set was active somewhere. On the % scale 0 is the no-effect control and ±100 the full control effect; potency means the concentration at half of the fitted maximal effect.

SMILES | Lassa entry inh | Vaccinia Venus | MARV entry inh | HCV inh | VACV mCherry inh
Cc1cc(Cl)ccc1OCC(=O)NCC(c1cccs1)N1CCOCC1 (stereo unspecified) | ? | -25% | ? | 10µM* | -13%
O=c1c(S(=O)(=O)c2ccccc2)cn(Cc2cccc(F)c2)c2cc(N3CCOCC3)c(F)cc12 | ? | -20% | / | / | -9%
CC(=O)c1sc(NC(=O)c2c(-c3ccccc3)c(-c3ccccc3)nn(C)c2=O)nc1C | -19%[46.1 µM] | -4% | -18%[46.1 µM] | / | 4%
CCn1c2ccc(OC)cc2c2nc3ccccc3nc21 | 13% | -25% | 18% | 7.9µM* | /
COC(=O)CCc1c(C)[nH]c(C(=O)OCc2ccccc2)c1C | 7.1µM* | -7% | -13% | 2% | -17%
N=c1c(C(=O)NCC2CCCO2)cc2c(=O)n3ccccc3nc2n1Cc1ccccc1Cl (stereo unspecified) | ? | -5% | 11µM* | ? | i
Cc1cnc(SCc2ccccn2)nc1C1CCCN(C(=O)c2ccc3c(c2)OCO3)C1 (stereo unspecified) | / | -25% | / | / | -19%
CC(C)Cc1nc2cc(NS(=O)(=O)N(C)C)cc(C(=O)N3CCSCC3)c2n1C | / | 1% | / | / | -1%
Cc1cccc(N=N/C(=C\O)C(=O)c2ccc(Br)cc2)c1 | 5.6µM* | -5% | 7.9µM* | 10µM* | -24%
O=C(O)c1ccc(-c2ccccc2C(F)(F)F)o1 | 1% | -7% | 25% | 25% | -10%
NC(=O)c1cn(C2OC(CO)C(O)C2O)c2ncnc(N)c12 (stereo unspecified) | 0.29µM* | 0.32µM* | 0.073µM* | ? | 0.32µM*
COc1cc2c(cc1OC)[C@@H]1O[C@](c3ccsc3)(C2)OC2=C1C(=O)CC(C)(C)C2 | / | / | -12%[14.2 µM] | / | /
O=C(CSc1n[nH]c(-c2ccccc2Cl)n1)N1CCN(c2ccccc2)CC1 | -4%[46.1 µM] | -3% | / | / | -7%
CCOc1ccc(-c2cc(C(F)(F)F)c(C#N)c(SCC(=O)Nc3ccccc3)n2)cc1 | -5%[46.1 µM] | 9% | -12%[46.1 µM] | / | -4%
COC(=O)c1c(NC(=O)C(=O)NCCCN2CCOCC2)sc2c1CCCC2 | / | / | / | 22µM* | /
Oc1ccccc1/C=N/Nc1nccnc1Cl | 13µM* | / | ? | ? | /
Cc1ccc2c(C)ccnc2c1 | / | -8% | / | / | -18%
Cc1cc2c(c(-c3nc4ccccc4s3)c1)OC(CNC(=O)CCc1cccnc1)C2 (stereo unspecified) | / | 14% | / | / | -8%
COc1cccc(OCCn2cc(C(=O)c3ccco3)c3ccccc32)c1 | ? | -11% | ? | 20µM* | -23%
Cc1cc(C(=O)Nc2ccc(Nc3ccccc3)cc2)ccc1[N+](=O)[O-] | 2% | ? | 0% | 11µM* | i
Cc1cc(Cc2cc(C)c(O)c(CO)c2)cc(CO)c1O | ? | -26% | ? | -1% | 5.6µM*
O=C(O)C1CCCN1S(=O)(=O)c1ccc(Cl)c(Cl)c1 (stereo unspecified) | 15% | 1% | 7% | 3% | ?
C[C@H]1[C@H](C)CC[C@]2(C(=O)O)CC[C@]3(C)C(=CC[C@@H]4[C@@]5(C)CC[C@H](O)C(C)(C)[C@@H]5CC[C@]43C)[C@H]12 | / | -25% | / | 0.32µM* | -24%
Nc1ccc(O)c2c1C(=O)c1ccccc1C2=O | 8% | 192% | 34% | 5µM* | 210%
CCCCOc1ccc(C(=O)Nc2ccncc2)cc1 | ? | ? | ? | 8.9µM* | /
SMILES | Lassa entry inh | Vaccinia Venus | MARV entry inh | HCV inh | VACV mCherry inh
Cc1ccsc1CCN1C(=O)N(c2ccccc2)C(=O)C1CC(=O)Nc1ccc(F)cc1 (stereo unspecified) | -17%[46.1 µM] | -2% | ? | / | -2%
O=C(CSC1=Nc2ccccc2C2=NC(CCC(=O)NC3CCCCC3)C(=O)N12)Nc1cccc(Cl)c1 (stereo unspecified) | 8%[46.1 µM] | -4% | 11%[46.1 µM] | / | -6%
CCCCC(=O)Nc1cccc(NC(=O)c2ccc(Br)cc2)c1 | 1% | / | -10% | ? | /
CC(=O)n1c(Cl)c(NC(=O)CCl)c2ccccc21 | ? | ? | ? | 14µM* | 10µM*
COc1ccc(NC(=O)Cn2c(=O)cc(C)c3c(C)nn(C)c32)cc1 | -6%[46.1 µM] | -20% | / | / | -10%
COc1ccc(/C=C/C(=O)c2c(O)c(OC)c3occc3c2OC)cc1OC | / | -23% | / | / | -12%
CNC(=O)Nc1ccc(C(=O)N/N=C\C23CC[C@@H](O)CC2(O)CC[C@@H]2[C@@H]3CCC3(C)C(C4=CC(=O)OC4)CCC23O)cc1 (stereo partly specified) | / | ? | / | 6% | 13µM*
COc1ccc(C2(O)CC3CCC(C2)N3c2cc(C)nc(-c3ccccc3)n2)cc1 (stereo unspecified) | 2% | -30% | 12µM* | ? | -12%
CC(C)c1cc(C(N)=O)c(NC(=O)c2cccc(COc3ccc(Cl)cc3)c2)s1 | ? | -13% | 3.2µM* | ? | -5%
C[C@]12CCC3C(CC[C@H]4C[C@@H](O)CC[C@]34C)[C@H]1C=CC2=O (stereo partly specified) | ? | ? | ? | -11% | ?
COc1ccc(C(C(=O)NC2CCCC2)N(C(=O)c2ccoc2C)c2ccc(C)cc2)cc1 (stereo unspecified) | ? | -15% | -25% | -12% | -9%
CN(C)c1ccc(N=Cc2cccc3ccccc23)cc1 | / | 5% | / | / | 37%
Clc1cccc(-c2nc(NCc3cccnc3)c3ccccc3n2)c1 | 29% | / | -18% | 2.8µM* | /
CCOc1ccccc1C(=O)Nc1ccc(S(=O)(=O)N2CCOCC2)cc1 | ? | ? | ? | 13µM* | /
COC(=O)C1=CN(Cc2cccs2)C=C(C(=O)OC)C1c1ccc(OC)cc1OC | ? | -2% | ? | -11% | -9%
CNC(=O)c1c(NC(=O)c2ccco2)sc2c1CCCC2 | -20%[46.1 µM] | -15% | 17%[46.1 µM] | 14µM* | -9%
CC(NC(=O)Nc1nnc(C(F)(F)F)s1)(C(F)(F)F)C(F)(F)F | 3.5µM* | 2.5µM* | ? | 2.8µM* | 4µM*
Cc1cccc(NC(=O)c2ccc3c(O)c(S(=O)(=O)c4ccccc4)c(=O)[nH]c3c2)c1C | 10%[46.1 µM] | -3% | / | / | -2%
O=C(Nc1ccc2oc(-c3ccccc3)nc2c1)c1ccc2c(c1)OCCO2 | -2% | / | ? | 10µM* | /
COc1cccc(C(=O)Nc2ccc(C(=O)c3ccccc3)cc2)c1 | / | / | / | 10µM* | /
Cc1ccc2c(=O)cc(C(=O)Nc3sc4c(c3C(=O)NCc3cccnc3)CCCC4)oc2c1C | 2%[46.1 µM] | -7% | 9%[46.1 µM] | / | -7%
CN(C)C(=O)c1ccc(/C=C/c2ccnc3ccccc23)cc1 | / | 1% | / | / | -22%
CCOC(=O)c1sc(NC(=O)CCN2CCC(C)CC2)c(C(=O)OCC)c1C | / | -14% | -3%[46.1 µM] | ? | -16%
CCOc1ccc(C(=O)NCC(c2ccc3c(c2)OCO3)N2CCN(C)CC2)cc1 (stereo unspecified) | -9%[46.1 µM] | 3% | / | / | 2%
O=C1c2cccc3c([N+](=O)[O-])ccc(c23)C(=O)N1CCc1ccccn1 | 15%[46.1 µM] | 1% | 2%[46.1 µM] | 9% | ?
O=C(c1ccc2nc(Cc3ccccc3F)oc2c1)N1CCCC1 | 6.3µM* | -10% | ? | 2% | -22%
O=C(NCC1CCC2(CCN(Cc3ccccc3O)CC2)O1)C1CCCO1 (stereo unspecified) | / | -3% | / | / | -10%
CCOc1ccccc1C(=O)N1c2ccccc2Sc2ccccc21 | ? | -33% | ? | 11µM* | /
CCc1cccc(CC)c1NC(=O)COC(=O)C1(c2ccc(Cl)cc2)CCCC1 | 4% | -13% | -10% | 0% | i
CCC(=O)N(CCC(Cc1ccccc1)c1ccc2c(c1)OCO2)Cc1ccccc1F (stereo unspecified) | ? | ? | 13µM* | -17% | ?
